The source of these data is PubChem BioAssay.

The test is described as follows: mitochondrial membrane potential change in A549 cells, profiling panel, cell-based, JC-1 fluorescence, basal, 24 h, 100 nL (AID 1138).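 Further: A549 lung adenocarcinoma cells under basal conditions with no added stimulus; test concentration not given here.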 As to conditions: higher = more signal.
For the compound `O=[N+]([O-])c1ccc(C[n+]2ccc3ccc(O)cc3c2)o1`, the z-score stood at 1.25.

Regarding `O=C1O[C@@H](c2ccccc2)[C@@H](c2ccccc2)N2[C@@H](c3ccccc3OCCO)[C@]3(C(=O)Nc4ccc(C#CC5=CCCCC5)cc43)[C@@H](C(=O)O)[C@H]12`, the z-score was -2.32.

Compound `CCC#CCN(Cc1ccccc1Br)[C@H](/C=C/c1ccccc1)[C@@H](O)Cc1ccccc1` registered a z-score of -0.565.

With `COCCOC(=O)N1C(=O)[C@@]2(c3cc(C#CC4(O)CCCCCC4)ccc31)[C@H](C(=O)N1CCCCCCC1)[C@H]1C(=O)O[C@H](c3ccccc3)[C@H](c3ccccc3)N1[C@@H]2c1ccc(O)cc1`, the z-score was determined as 0.208.

`C[N+](C)(C)CCCCNC(=O)[C@@H]1C[C@@H]2C(=O)N3CCC[C@H]3C(=O)N2[C@@H]1c1cccc(OCCO)c1` displayed a z-score of -0.0151.

With `C=CCN1C(=O)[C@]2(O[C@H](CCn3cc(CCO)nn3)[C@@H]([Si](C)(C)c3ccc(OC)cc3)[C@@H]2C)c2cc(NC(=O)c3ccc(OC)cc3)ccc21`, the z-score came to 2.37.

Take `CO[C@H]1COC(=O)[C@@H](Cc2ccccc2)NC(=O)[C@@H](C)COC(=O)CC=C[C@@H]1C`: the z-score was determined as 1.3.

For the compound `O=C1C2C=CC(C(O)c3ccccc3)N(n3cnnc3)C2C(=O)N1Cc1ccccc1` (stereo unspecified), the z-score amounted to 0.348.

As to `C=C(COC)/C(=C/C[C@@H](OC(=O)c1ccncc1)c1ccc(OCCO)cc1)c1cc(C(=O)OC)ccc1OC`, the z-score turned out to be 2.2.

`O=C1C[C@@](C(=O)NCCN2CCOCC2)(c2ccc([N+](=O)[O-])cc2)[C@@H](c2ccc(CO)cc2)N1C1CCCCC1` gave a z-score of 1.11.

The compound `COc1ccc(NN2C(C(O)c3cc(OC)c(OC)c(OC)c3)C=CC3C(=O)N(C4CCCCC4)C(=O)C32)cc1` (stereo unspecified) showed a z-score of 0.469.

As to `C=C(C)[C@@H]1CC=C(C(O)C2C=CC3C(=O)NC(=O)C3N2Nc2ccccn2)CC1` (stereo partly specified), the z-score was 0.781.

As for `O=C1OCCC/C=C\[C@H]2OC34C=CCN(CCN5CCOCC5)C(=O)[C@H]3N(CCCCCO)C(=O)[C@@H]4C12` (stereo partly specified), the z-score is -0.203.

The compound `NC(=O)NCC#Cc1ccc2c(c1)[C@]1(C(=O)N2)[C@H](C(N)=O)[C@H]2C(=O)O[C@H](c3ccccc3)[C@H](c3ccccc3)N2[C@@H]1c1ccccc1OCCO` displayed a z-score of -0.525.

Compound `COc1ccc([Si](C)(C)[C@H]2[C@H](CCO)O[C@@]3(C(=O)N(Cc4ccccc4)c4ccc(N5C(=O)c6cccc7cccc5c67)cc43)[C@@H]2C)cc1` gave a z-score of 2.33.

In the case of `CN(C)c1ccc(C(O)C2C=CC3C(=O)NC(=O)C3N2Nc2ccc(Cl)cc2Cl)cc1` (stereo unspecified), the z-score was determined as 0.587.

Take `COC(=O)C(CC#Cc1ccc2c(c1)[C@]1(C(=O)N2)[C@H](C(=O)N2CCCCCCC2)[C@H]2C(=O)O[C@H](c3ccccc3)[C@H](c3ccccc3)N2[C@@H]1c1ccc(O)cc1)C(=O)OC`: the z-score was -1.03.

As to `C=CCNC(=O)[C@@H]1[C@H]2C(=O)O[C@H](c3ccccc3)[C@H](c3ccccc3)N2[C@H](c2ccc(OCCO)cc2)[C@@]12C(=O)N(C(=O)OCCOC)c1ccc(C#CC3(O)CCCCCC3)cc12`, the z-score was -1.

In the case of `CC(C)[Si]1(C(C)C)O[C@@H](c2ccccc2)c2cc(C3CC3)nc(-c3ccc(Oc4ccccc4)cc3)c21`, the z-score came out at 1.55.

Take `[N-]=[N+]=NCc1ccccc1C[C@]1(C(=O)N2CCCCC2)N=C(c2ccc(OCCCO)cc2)O[C@H]1c1ccccc1CN=[N+]=[N-]`: the z-score was -0.0989.

Take `Cc1ccc(N2C(=O)c3ccccc3[C@@H](C(=O)NCC(F)(F)F)[C@@H]2c2ccc(CO)cc2)nc1`: the z-score is -0.913.

For the compound `CC(C)N1CC=CC23O[C@@H]4/C=C\CCCOC(=O)C4[C@H]2C(=O)N(CCO)[C@@H]3C1=O` (stereo partly specified), the z-score worked out at 1.77.

In turn, `O=C(NCC(F)(F)F)[C@@H]1c2ccccc2C(=O)N(Cc2ccccc2Cl)[C@H]1c1ccc(CO)cc1` showed a z-score of 0.97.

In the case of `C=CCNC(=O)[C@H]1[C@@H]2C(=O)O[C@@H](c3ccccc3)[C@@H](c3ccccc3)N2[C@@H](c2ccccc2OCCO)[C@]12C(=O)N(C(=O)OCCOC)c1ccc(C#CCC(C(=O)OC)C(=O)OC)cc12`, the z-score was -1.18.

`C[C@@H]1C=CCC(=O)OC[C@H]2O[C@@H](C=C[C@@H]2O)[C@H](C)C=CCC(=O)OC[C@H]2O[C@H]1C=C[C@@H]2O` gave a z-score of 0.307.

In turn, `Cc1ccc(S[C@]2(C(=O)NCCN3CCOCC3)CC(=O)N(C3Cc4ccccc4C3)[C@@H]2c2ccc(CO)cc2I)cc1` came in with a z-score of 1.3.

In the case of `CC(C)CNC(=O)[C@@]1(C)c2ccccc2C(=O)N(Cc2ccc(OC(F)(F)F)cc2)[C@H]1c1ccc(CO)cc1`, the z-score worked out at 0.209.

With `CO[C@H]1COC(=O)CC=C[C@@H](C)COC(=O)[C@@H](C)NC(=O)CC=C[C@@H]1C`, the z-score was 1.15.

`C=C[C@H](OC)[C@@H](OC(=O)Nc1ccc(SC)cc1)c1ccc(O)c(F)c1` yielded a z-score of -0.97.

In turn, `[N-]=[N+]=NCc1ccccc1C[C@@]1(C(=O)N2CCOCC2)N=C(c2ccc(OCCCO)cc2)O[C@@H]1c1ccccc1N=[N+]=[N-]` had a z-score of 1.4.

For the compound `[N-]=[N+]=NCc1ccccc1C[C@@]1(C(=O)O)N=C(c2ccc(OCCCO)cc2)O[C@@H]1c1ccccc1N=[N+]=[N-]`, the z-score was found to be 0.376.

In the case of `CSCC[C@@H]1NC(=O)CC=C[C@@H](C)COC(=O)[C@H](CCSC)NC(=O)CC=C[C@@H](C)COC1=O`, the z-score stood at 1.01.

For `C=C(COC)/C(=C/C[C@@H](OC(C)=O)c1cccc(OCCO)c1)c1cc(C(=O)OC)ccc1OC`, the z-score was determined as 1.37.

With `CCOC(=O)C[C@H]1[C@H](OC(=O)c2cc3ccccc3oc2=O)[C@@H](NC(=O)C2CCCCC2)c2cc(OCCCO)ccc2N1C(=O)c1ccc2ccccc2n1`, the z-score worked out at 0.539.

Turning to `C=C(COC)C(=O)CC[C@H](OC(=O)c1ccccc1-c1ccccc1C(=O)O)c1cccc(OCCO)c1`, the z-score is -1.02.

Take `C=CC[C@]1(C(=O)OC)N=C(c2ccc(OCCCO)cc2)O[C@H]1c1ccccc1CN=[N+]=[N-]`: the z-score was 1.22.
